Source: PubChem BioAssay
CIT2-GFP yeast: alters CIT2-GFP fluorescence in TOR pathway yeast screen; GFP response vs DMSO, % at 10 µM; AID 2029; S. cerevisiae CIT2-GFP strain, flow cytometry, 3 h; 100 means same as DMSO wells; 320,000 compounds, 0.065% hits;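 active = GFP response relative to DMSO above a set limit, near the screen mean plus 3 SD, cut at about 150% in these data; inconclusive = Fewer than 70 cells measured for a yeast strain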;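 note: ratio of well median GFP fluorescence to mean of DMSO wells on the plate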
Pemphigus Ab inh: blocks pemphigus antibody binding to human desmoglein-3; AID 588358; DSG3-coupled beads, scFv-anti-DSG3-GFP binding, flow cytometry; stronger effect = lower value; binding (percent of control), % at 10 µM; P32926; 310,000 compounds, 0.48% hits;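 active = binding more than 3 SD below its plate's average and above zero; inconclusive = below that plate limit but binding exactly zero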
Target sequence (P32926 whole entry, looked up): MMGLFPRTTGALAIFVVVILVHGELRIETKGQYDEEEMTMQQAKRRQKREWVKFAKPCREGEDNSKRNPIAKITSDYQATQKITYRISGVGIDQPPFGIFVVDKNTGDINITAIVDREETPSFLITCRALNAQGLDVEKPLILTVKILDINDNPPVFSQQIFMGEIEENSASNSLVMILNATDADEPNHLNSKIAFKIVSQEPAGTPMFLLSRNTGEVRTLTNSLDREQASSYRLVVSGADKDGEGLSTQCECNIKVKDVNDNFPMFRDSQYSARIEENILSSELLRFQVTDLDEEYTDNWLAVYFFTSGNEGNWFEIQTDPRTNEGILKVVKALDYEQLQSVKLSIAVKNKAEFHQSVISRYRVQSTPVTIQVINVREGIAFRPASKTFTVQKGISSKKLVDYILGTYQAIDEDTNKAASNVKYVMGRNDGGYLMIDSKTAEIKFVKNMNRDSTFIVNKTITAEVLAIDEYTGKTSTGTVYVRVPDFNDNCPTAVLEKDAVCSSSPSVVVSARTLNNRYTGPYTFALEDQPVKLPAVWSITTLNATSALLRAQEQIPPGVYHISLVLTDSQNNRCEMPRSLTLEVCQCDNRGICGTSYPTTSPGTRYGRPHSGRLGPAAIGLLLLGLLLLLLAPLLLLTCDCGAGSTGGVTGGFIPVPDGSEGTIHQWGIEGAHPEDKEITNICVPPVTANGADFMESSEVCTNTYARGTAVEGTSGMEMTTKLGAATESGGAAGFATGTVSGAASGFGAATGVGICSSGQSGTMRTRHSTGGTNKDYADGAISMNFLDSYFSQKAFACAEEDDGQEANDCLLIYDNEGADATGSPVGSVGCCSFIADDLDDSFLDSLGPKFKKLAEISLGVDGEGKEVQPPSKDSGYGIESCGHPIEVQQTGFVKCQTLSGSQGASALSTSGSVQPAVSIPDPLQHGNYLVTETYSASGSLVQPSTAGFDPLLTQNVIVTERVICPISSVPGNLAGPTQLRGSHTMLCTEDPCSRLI
RPL19A-GFP yeast: alters RPL19A-GFP fluorescence in TOR pathway yeast screen | percent response vs DMSO, % at 10 µM | 330,000 compounds, 0.3% hits | S. cerevisiae RPL19A-GFP strain, flow cytometry, 3 h; stronger effect = lower value | AID 2025;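 active = percent response vs DMSO below 50%; inconclusive = fewer than 70 events counted for the yeast strain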;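 note: median channel GFP fluorescence of the barcoded RPL19A-GFP strain; ratio of sample median GFP to plate DMSO average so 100% = DMSO; lower means less RPL19A-GFP as with rapamycin TOR inhibition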
LAP4-GFP MLPCN: yeast TOR pathway LAP4-GFP modulation | S. cerevisiae LAP4-GFP multiplex, flow cytometry GFP, 3 h; median GFP as percent of DMSO wells | GFP response vs DMSO, % at 10 µM | 320,000 compounds, 0.34% hits;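 active = GFP response vs DMSO above a set limit, about the screen mean plus 3 SD, cut at about 150% in these data; inconclusive = under 70 cell events counted for the yeast strain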
AGP1-GFP MLPCN: modulators of TOR pathway AGP1-GFP in S. cerevisiae | S. cerevisiae AGP1-GFP multiplex flow cytometry, 3 h; GFP as percent of DMSO wells | GFP response vs DMSO, % at 10 µM | 320,000 compounds, 0.02% hits;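 active = GFP response relative to DMSO above a set limit, near screen average plus 3 SD, cut at about 150% in these data; inconclusive = fewer than 70 cells counted for the yeast strain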;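 note: median GFP channel fluorescence of the gated AGP1 strain per well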
MEP2 TOR yeast: modulators of TOR pathway MEP2-GFP in S. cerevisiae; S. cerevisiae MEP2-GFP strain, flow cytometry GFP, 3 h; 100% = DMSO control level; GFP response vs DMSO, % at 10 µM; 330,000 compounds, 0.51% hits; AID 2016;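 active = GFP response versus DMSO above a set limit, roughly screen mean plus 3 SD, cut at about 180% in these data; inconclusive = fewer than 70 cells counted for a yeast strain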;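 note: median GFP fluorescence of the barcode-gated MEP2-GFP cells per well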
The depositor's hits bear a star; [ ] = dose if it differs, or a comment. Compounds with a hit are over-represented: about 1.2% of the library has one in this group of screens.

What do the screens show for `CCCCNC(=O)c1ccc2c(SCC(=O)O)c3c(nc2c1)CCCC3`?
CIT2-GFP yeast: 103; Pemphigus Ab inh: 90; RPL19A-GFP yeast: 104; LAP4-GFP MLPCN: 110; AGP1-GFP MLPCN: 98; MEP2 TOR yeast: 185*

What do the screens show for `O=C(C1CCN(S(=O)(=O)c2cccs2)CC1)N(c1ccccn1)C1CCCCC1`?
CIT2-GFP yeast: inconclusive; Pemphigus Ab inh: 103; RPL19A-GFP yeast: 46*[may fluoresce violet]; LAP4-GFP MLPCN: 104; AGP1-GFP MLPCN: inconclusive; MEP2 TOR yeast: 85

Results for CCCN(C(=O)CSc1nnc(-c2ccncc2)n1CCC)c1c(N)n(Cc2ccccc2)c(=O)[nH]c1=O ?
Pemphigus Ab inh: 106

Results for COc1ccc(S(=O)(=O)Nc2ccc(C(F)(F)F)cc2)cc1OC ?
CIT2-GFP yeast: inconclusive; RPL19A-GFP yeast: 62; LAP4-GFP MLPCN: 79; AGP1-GFP MLPCN: inconclusive; MEP2 TOR yeast: 196*[may fluoresce violet]

What do the screens show for `Cc1cc(C)c(OCC(=O)Nc2ccc(S(=O)(=O)N3CCCC3)cc2)c(C)c1`?
CIT2-GFP yeast: 110; Pemphigus Ab inh: 99; RPL19A-GFP yeast: 99; LAP4-GFP MLPCN: 106; AGP1-GFP MLPCN: 115; MEP2 TOR yeast: 96

Results for C[C@H]1CN([C@@H](C)CO)C(=O)CCCn2cc(nn2)CO[C@@H]1CN(C)C(=O)Nc1cccc(Oc2ccccn2)c1 ?
Pemphigus Ab inh: 101

Results for O=C(Nc1ccc2oc(=O)ccc2c1)c1ccc(-c2ccccc2[N+](=O)[O-])o1 ?
CIT2-GFP yeast: 94; Pemphigus Ab inh: 83*; RPL19A-GFP yeast: 98; LAP4-GFP MLPCN: 102; AGP1-GFP MLPCN: 103; MEP2 TOR yeast: 94

Results for Oc1cc(-c2ccncc2)cc2cccnc12 ?
CIT2-GFP yeast: 95; Pemphigus Ab inh: 101; RPL19A-GFP yeast: 101; LAP4-GFP MLPCN: 117; AGP1-GFP MLPCN: 107; MEP2 TOR yeast: 106

How did O=[N+]([O-])/C=C/c1cn(Cc2ccccc2)c2ccccc12 do in these assays?
CIT2-GFP yeast: 93; Pemphigus Ab inh: 100; RPL19A-GFP yeast: 89; LAP4-GFP MLPCN: 178*; AGP1-GFP MLPCN: 94; MEP2 TOR yeast: 101

How did O=C(Cn1cc(/C=C\[N+](=O)[O-])c2ccccc21)Nc1ccccc1 do in these assays?
CIT2-GFP yeast: 93; Pemphigus Ab inh: 101; RPL19A-GFP yeast: 96; LAP4-GFP MLPCN: 102; AGP1-GFP MLPCN: 98; MEP2 TOR yeast: 102

Results for O=C(O)c1ccc(N/N=C/C(Br)=C/c2ccccc2)cc1 ?
CIT2-GFP yeast: 98; Pemphigus Ab inh: 88; RPL19A-GFP yeast: 107; LAP4-GFP MLPCN: 161*; AGP1-GFP MLPCN: 72; MEP2 TOR yeast: 106

Results for CCn1c(SCC(=O)Nc2ccc(C(C)=O)cc2)nc2nc3c(cc2c1=O)COC(C)(C)C3 ?
CIT2-GFP yeast: 100; Pemphigus Ab inh: 95*; RPL19A-GFP yeast: 96; LAP4-GFP MLPCN: 107; AGP1-GFP MLPCN: 105; MEP2 TOR yeast: 99

How did CC(=O)c1cc(NC(=O)c2ccc(C)cc2)c(=O)oc1C do in these assays?
CIT2-GFP yeast: 74; Pemphigus Ab inh: 99; RPL19A-GFP yeast: 79; LAP4-GFP MLPCN: 166*; MEP2 TOR yeast: 86

Results for CC1=C(C(=O)N(C)C)CC(CC(=O)NC(c2ccccc2)c2ccccc2)C(=O)N1Cc1ccc(F)cc1 (configuration not stated) ?
Pemphigus Ab inh: 100

What do the screens show for `CC(O)[C@H]1CNC(=S)N1CCc1cccc(F)c1` (some centres not stated)?
CIT2-GFP yeast: 94; Pemphigus Ab inh: 108; RPL19A-GFP yeast: 100; LAP4-GFP MLPCN: 88; AGP1-GFP MLPCN: 100; MEP2 TOR yeast: 102

What do the screens show for `Cc1ccc(OCCSc2nc3ccccc3n2CCC(=O)O)c(C(C)C)c1`?
Pemphigus Ab inh: 96

Results for Cc1ccsc1C(=O)N(Cc1nnc(-c2ccccc2Cl)o1)C1CC1 ?
CIT2-GFP yeast: 79; Pemphigus Ab inh: 102; RPL19A-GFP yeast: 84; LAP4-GFP MLPCN: 164*; AGP1-GFP MLPCN: 96; MEP2 TOR yeast: 98

What do the screens show for `CC(C)C1N=C2c3ccccc3N=C(SCc3cc(=O)n4cc(Cl)ccc4n3)N2C1=O` (configuration not stated)?
CIT2-GFP yeast: 75; Pemphigus Ab inh: 78*; RPL19A-GFP yeast: 84; LAP4-GFP MLPCN: 87; AGP1-GFP MLPCN: 80; MEP2 TOR yeast: 80

How did CCC(=O)OC1(C)C(=O)C=C2C=C(CCCC(=O)OC)OC=C2C1=O (configuration not stated) do in these assays?
CIT2-GFP yeast: 88; Pemphigus Ab inh: 98; RPL19A-GFP yeast: 94; LAP4-GFP MLPCN: 88; AGP1-GFP MLPCN: 90; MEP2 TOR yeast: 87

How did NC(=S)N/N=C/c1ccc(-c2ccccc2)o1 do in these assays?
CIT2-GFP yeast: 93; Pemphigus Ab inh: 98; RPL19A-GFP yeast: 96; LAP4-GFP MLPCN: 112; AGP1-GFP MLPCN: 98; MEP2 TOR yeast: 98

How did COc1ccc(CCNC(=O)c2cccs2)cc1 do in these assays?
CIT2-GFP yeast: 98; Pemphigus Ab inh: 116; RPL19A-GFP yeast: 106; LAP4-GFP MLPCN: 94; AGP1-GFP MLPCN: 92; MEP2 TOR yeast: 108

What do the screens show for `O=[N+]([O-])c1ccccc1-c1ccc(/C=N/n2cnnc2)o1`?
CIT2-GFP yeast: 100; Pemphigus Ab inh: 106; RPL19A-GFP yeast: 110; LAP4-GFP MLPCN: 111; AGP1-GFP MLPCN: 116; MEP2 TOR yeast: 112

What do the screens show for `O=C(Cc1ccc(Cl)cc1)Nc1ccc(Br)cn1`?
CIT2-GFP yeast: 83; Pemphigus Ab inh: 91; RPL19A-GFP yeast: 71; LAP4-GFP MLPCN: 111; AGP1-GFP MLPCN: 26; MEP2 TOR yeast: 187*

What do the screens show for `CCOCCCn1c(=NC(=O)c2cccnc2)c(C(=O)OCC)cc2c(=O)n3ccccc3nc21`?
CIT2-GFP yeast: inconclusive; Pemphigus Ab inh: 87; RPL19A-GFP yeast: 43*[may fluoresce violet]; LAP4-GFP MLPCN: 100; AGP1-GFP MLPCN: 24; MEP2 TOR yeast: 196*[may fluoresce violet]

What do the screens show for `COCc1nnc(NC(=O)C2CCN(C(=O)c3ccco3)CC2)s1`?
CIT2-GFP yeast: inconclusive; Pemphigus Ab inh: 109; RPL19A-GFP yeast: 57; LAP4-GFP MLPCN: 113; AGP1-GFP MLPCN: 19; MEP2 TOR yeast: 968*[may fluoresce violet]

How did COC(=O)c1sc(C(C)(C)C)cc1CS(=O)(=O)c1ccc(Cl)cc1 do in these assays?
CIT2-GFP yeast: 98; RPL19A-GFP yeast: 102; LAP4-GFP MLPCN: 108; AGP1-GFP MLPCN: 104; MEP2 TOR yeast: 96

How did Cc1nn(-c2ccccc2)c(C)c1-c1cc(C(=O)N/N=C/c2ccc(O)cc2)[nH]n1 do in these assays?
CIT2-GFP yeast: 104; Pemphigus Ab inh: 58*; RPL19A-GFP yeast: 103; LAP4-GFP MLPCN: 102; AGP1-GFP MLPCN: 108; MEP2 TOR yeast: 100

Results for CCCCc1cc(=O)oc2cc(C)c(CN3CCCC3)c(O)c12 ?
CIT2-GFP yeast: 94; Pemphigus Ab inh: 89*; RPL19A-GFP yeast: 92; LAP4-GFP MLPCN: 98; AGP1-GFP MLPCN: 97; MEP2 TOR yeast: 105
